Values joined by “and” are separate entries in the source; they are usually repeats but may differ in a detail not shown here. Equal entries are not always repeated. Results filed as inconclusive are left out. Active and inactive are the calls of the source. Unless noted, calls follow the shape of the dose curve; as a rule, active = well fitted curve in the direction sought with a large enough effect; inconclusive = small, poorly fitted or top-dose-only effect, or another doubt; inactive = no such curve, though single readings can be large; an effect the other way counts as inactive or inconclusive.
Legend:
[1] = test system: Hek293T; experiment: Primary qHTS to identify gynecologic anti-cancer compounds using libraries of approved drugs and bioactive compounds (AID 1345084); conditions: Gynecologic cancer cell panel viability, ATPlite luminescence, 48 h, control line for the selectivity index; series mostly up to 57.5 µM; also: % is scaled to controls: 0 for no effect and ±100 for the full control effect; nearly all actives have a fitted effect of over 55% in size
Procedure, shortened: (§1)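 Cells, 1,000 per well, plated 16 h, then exposed 48 h at 37 C to compounds. Viability by ATPlite luminescence after 15 min at room temperature.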

[2] = test system: JEG-3; experiment: as above; conditions: Gynecologic cancer cell panel viability, ATPlite luminescence, 48 h; series mostly up to 57.5 µM
Procedure, shortened: as §1

[3] = test system: OV90; experiment: as above; conditions: Gynecologic cancer cell panel viability, ATPlite luminescence, 48 h; series mostly up to 57.5 µM
Procedure, shortened: as §1

[4] = test system: PA-1; experiment: as above; conditions: Gynecologic cancer cell panel viability, ATPlite luminescence, 48 h; series mostly up to 57.5 µM
Procedure, shortened: as §1

[5] = test system: SKOV3; experiment: as above; conditions: Gynecologic cancer cell panel viability, ATPlite luminescence, 48 h; series mostly up to 57.5 µM
Procedure, shortened: as §1

[6] = test system: Tov-21-G; experiment: as above; conditions: Gynecologic cancer cell panel viability, ATPlite luminescence, 48 h; series mostly up to 57.5 µM
Procedure, shortened: as §1

[7] = test system: Tov112D; experiment: as above; conditions: Gynecologic cancer cell panel viability, ATPlite luminescence, 48 h; series mostly up to 57.5 µM
Procedure, shortened: as §1

[8] = Drug repurposing screens with cells derived from glioblastoma tumor samples (AID 1345199); conditions: GBM patient neurospheres viability, ATP luminescence, 48 h; also: % is scaled to controls: 0 for no effect and ±100 for the full control effect; nearly all actives have a fitted effect of over 40% in size
Procedure, shortened: (§2)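 Four patient lines of CD133+ GBM neurospheres were screened at several concentrations; hits were retested in those lines plus three slower-growing GBM lines, using 48-hour treatment and ATP-based viability.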

[9] = test system: astro; experiment: as above; conditions: viability, ATP luminescence, 48 h; series mostly up to 45.9 µM
Procedure, shortened: as §2

[10] = molecular target: Nuclear receptor subfamily 1 group I member 2 (Rattus norvegicus) (UniProt Q9R1A7); experiment: qHTS assay for small molecule activators of the rat pregnane X receptor (rPXR) signaling pathway (AID 651751; call rule not given here; also: 0% is about no effect); conditions: rPXR reporter cells, luciferase (One-Glo), 24 h
Sequence of Nuclear receptor subfamily 1 group I member 2 (Rattus norvegicus) (Q9R1A7 whole entry, looked up): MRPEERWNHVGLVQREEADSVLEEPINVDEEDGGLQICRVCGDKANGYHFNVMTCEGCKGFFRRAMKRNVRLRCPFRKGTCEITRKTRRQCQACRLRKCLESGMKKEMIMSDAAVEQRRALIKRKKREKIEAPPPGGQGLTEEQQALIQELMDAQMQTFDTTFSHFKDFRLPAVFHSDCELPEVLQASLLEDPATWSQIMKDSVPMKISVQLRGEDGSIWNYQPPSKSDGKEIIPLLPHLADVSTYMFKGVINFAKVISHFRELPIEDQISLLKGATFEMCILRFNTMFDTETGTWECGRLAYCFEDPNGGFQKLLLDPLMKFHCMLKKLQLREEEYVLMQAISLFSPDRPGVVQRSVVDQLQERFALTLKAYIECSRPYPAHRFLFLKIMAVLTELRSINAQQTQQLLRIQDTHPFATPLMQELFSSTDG

[11] = qHTS assay for small molecule activators of the human pregnane X receptor (PXR) signaling pathway (AID 720659; call rule not given here; also: 0% is about no effect)
[12] = at 45.9 µM (top of the series), tumour line B
[13] = at 45.9 µM (top of the series), tumour line D
[14] = at 46 µM (top of the series), tumour line A
[15] = at 46.1 µM (top of the series), tumour line C

O=C(O)CN1C(=O)c2cccc3cccc(c23)C1=O
inactive: Potency [1] | Potency [2] | Potency [3] | Potency [4] | Potency [5] | Potency [6] | Potency [7] | activity, negative = cell killing [8, 12] -8.91% | activity, negative = cell killing [8, 13] -13.3% | activity, negative = cell killing [8, 14] -27.1% | activity, negative = cell killing [8, 15] -19.2% | Potency [9]

O=C1O[C@H]([C@@H](O)CO)C(O)=C1O
inactive: Potency [1] | Potency [2] | Potency [3] | Potency [4] | Potency [5] | Potency [6] | Potency [7] | activity, negative = cell killing [8, 12] -10.4% and -5.65% | activity, negative = cell killing [8, 13] -12.1% and -20.9% | activity, negative = cell killing [8, 14] -0.597% | activity, negative = cell killing [8, 15] -3.99% and -11% | Potency [9] | max response [10] 2.78% and -0.0955% | outcome [11]

O=C(O)c1ccccc1-c1ccc(C(F)(F)F)cc1
inactive: Potency [1] | Potency [2] | Potency [3] | Potency [4] | Potency [5] | Potency [6] | Potency [7] | activity, negative = cell killing [8, 12] -7.48% | activity, negative = cell killing [8, 13] -6.37% | activity, negative = cell killing [8, 14] -14.4% | activity, negative = cell killing [8, 15] 1.99% | Potency [9]

Cc1cccc(Nc2cc(Cl)nc(SCC(=O)O)n2)c1C
inactive: Potency [1] | Potency [2] | Potency [3] | Potency [4] | Potency [5] | Potency [6] | Potency [7] | activity, negative = cell killing [8, 12] -5.07% | activity, negative = cell killing [8, 13] -15.1% | activity, negative = cell killing [8, 14] -33.3% | activity, negative = cell killing [8, 15] 0.18% | Potency [9] | max response [10] -4.85% | outcome [11]

CCCCC/C(C=O)=C\c1ccccc1
inactive: Potency [1] | Potency [2] | Potency [3] | Potency [4] | Potency [5] | Potency [6] | Potency [7] | activity, negative = cell killing [8, 12] -2.87% | activity, negative = cell killing [8, 13] -16.9% | activity, negative = cell killing [8, 14] -24.2% | activity, negative = cell killing [8, 15] -7.86% | Potency [9]

CCCn1cnc2c1c(=O)n(CCCCC(C)=O)c(=O)n2C
inactive: Potency [1] | Potency [2] | Potency [3] | Potency [4] | Potency [5] | Potency [6] | Potency [7] | activity, negative = cell killing [8, 12] -7.91% | activity, negative = cell killing [8, 13] -10.9% | activity, negative = cell killing [8, 14] -20.8% | activity, negative = cell killing [8, 15] 14.2% | Potency [9]

N[C@@H](CSSC[C@H](N)C(=O)O)C(=O)O
inactive: activity change, negative = cytotoxicity [1] 4.09% [at 0.462 µM] | activity change, negative = cytotoxicity [2] -2.56% [at 0.462 µM] | activity change, negative = cytotoxicity [3] 16.5% [at 0.462 µM] | activity change, negative = cytotoxicity [4] -8.19% [at 0.462 µM] | activity change, negative = cytotoxicity [5] 0% [at 0.462 µM] | activity change, negative = cytotoxicity [6] 3.42% [at 0.462 µM] | activity change, negative = cytotoxicity [7] 1.24% [at 0.462 µM] | activity, negative = cell killing [8, 12] 7.37% | activity, negative = cell killing [8, 13] 8.78% | activity, negative = cell killing [8, 14] 8.9% | activity, negative = cell killing [8, 15] -5.12% | Potency [9]

COc1ccc(Cl)cc1C(=O)NCCc1ccc(S(=O)(=O)NC(=O)NC2CCCCC2)cc1
inactive: Potency [1] | Potency [2] | Potency [3] | Potency [4] | Potency [5] | Potency [6] | Potency [7] | activity, negative = cell killing [8, 12] 5.08% | activity, negative = cell killing [8, 13] -17.4% | activity, negative = cell killing [8, 14] -29% | activity, negative = cell killing [8, 15] -8.3% | Potency [9] | max response [10] 1.29%

O=c1cc(CO)occ1O
inactive: Potency [1] | Potency [2] | Potency [3] | Potency [4] | Potency [5] | Potency [6] | Potency [7] | activity, negative = cell killing [8, 12] -1.08% and -4.58% | activity, negative = cell killing [8, 13] 14.9% and -7.17% | activity, negative = cell killing [8, 14] -25.5% and -9.07% | activity, negative = cell killing [8, 15] -15.8% and 18.8% | Potency [9]

C#CCN(C)Cc1ccccc1
inactive: Potency [1] | Potency [2] | Potency [3] | Potency [4] | Potency [5] | Potency [6] | Potency [7] | activity, negative = cell killing ([8]; at 20 µM (top of the series), tumour line C) -8.08% | activity, negative = cell killing ([8]; at 21.2 µM (top of the series), tumour line B) -12.4% | activity, negative = cell killing ([8]; at 21.2 µM (top of the series), tumour line D) -7.66% | activity, negative = cell killing ([8]; at 21.3 µM (top of the series), tumour line A) -32.1% | Potency [9]

N[C@H]1C(O)O[C@H](CO)[C@@H](O)[C@@H]1O (some centres undefined)
inactive: Potency [1] | Potency [2] | Potency [3] | Potency [4] | Potency [5] | Potency [6] | Potency [7] | activity, negative = cell killing [8, 12] -5.64% | activity, negative = cell killing [8, 13] 4.44% | activity, negative = cell killing [8, 14] -25.4% | activity, negative = cell killing [8, 15] -6.46% | Potency [9]

CC(=O)Oc1c(C)c(C)c2c(c1C)CC[C@@](C)(CCC[C@H](C)CCC[C@H](C)CCCC(C)C)O2
inactive: Potency [1] | Potency [2] | Potency [3] | Potency [4] | Potency [5] | Potency [6] | Potency [7] | activity, negative = cell killing [8, 12] -3.11% and -14.8% and -20.3% | activity, negative = cell killing [8, 13] -2.72% and -19.7% and -14.1% | activity, negative = cell killing [8, 14] -21.7% and -44.1% | activity, negative = cell killing [8, 15] -8.98% and 2.94% and -0.939% | Potency [9]

From PubChem BioAssay (NCATS)
